G9a block = G9a (human) methyltransferase inhibition. Potency, µM (titrated, usually from 102 µM), for the others: at the highest dose activity, negative = inhibition, usual class: inhibitors. G9a H3K9 monomethylation, AlphaScreen, 2 h. Q96KQ7. 350,000 tested, 8.8% active. AID 504332; further: on the % scale 0 is the no-effect control and ±100 the full control effect; nearly all actives have a fitted effect of over 75% in size
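G9a (20 nM) was preincubated 15 min with compound, then reacted 2 h at room temperature with 500 nM biotin-H3K9 peptide and 20 µM SAM. Monomethyl-H3K9 detected by AlphaScreen using anti-H3K9me1 antibody.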
HP1b binding inh = inhibitors of HP1-beta chromodomain binding to methylated histone tails; Potency, µM (series often up to 114 µM), for inactives: top-dose activity change, negative = inhibition, actives largely listed as inhibitors; AlphaScreen HP1-beta / biotin-H3K9me3 peptide binding; P83916; 390,000 tested, 0.56% active; further: nearly all actives have a fitted effect of over 70% in size
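AlphaScreen: HP1-beta (50 nM) preformed 30 min with biotin-H3(1-18)K9me3 peptide (50 nM) in PBS pH 7.4, 0.01% Tween-20. Compound added for 30 min at RT, then streptavidin donor/nickel chelate acceptor beads (10 ug/mL) for 30 min.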
BAZ2B inh = blocks human BAZ2B. AID 504333. AlphaScreen BAZ2B-H3K14Ac peptide displacement. Potency, µM (highest dose often 114 µM), without a hit: at the highest dose activity change, negative = inhibition, usual class: inhibitors. 360,000 tested, 4.4% active. Q9UIF8; further: on the % scale 0 is the no-effect control and ±100 the full control effect; nearly all actives have a fitted effect of over 60% in size
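AlphaScreen displacement of biotin-H3(5-23)K14Ac peptide (50 nM final) from BAZ2B (50 nM final) in PBS pH 7.4, 0.01% Tween-20; complex preformed 30 min RT, then compounds (top 110 uM) 30 min RT, beads 20 min dark.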
JMJD2A Tudor = blocks the human JMJD2A Tudor domain; AlphaScreen JMJD2A-Tudor / H3K4me3 peptide binding; Potency, µM (doses to about 114 µM), for the others: at the top dose activity change, negative = inhibition, most hits filed as inhibitors; 390,000 tested, 4.4% active; further: on the % scale 0 is the no-effect control and ±100 the full control effect; nearly all actives have a fitted effect of over 50% in size
L3MBTL1 inh = L3MBTL1 (human) inhibition; AlphaScreen L3MBTL1–H3K9me1 peptide binding; AID 485360; Potency, µM (top dose mostly 57.1 µM), for inactives: at the top dose activity, negative = inhibition, actives largely listed as inhibitors; 230,000 tested, 0.66% active; further: on the % scale 0 is the no-effect control and ±100 the full control effect; nearly all actives have a fitted effect of over 60% in size
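Read-out is AlphaScreen signal from streptavidin donor and nickel chelate acceptor beads (10 ug/mL final each) bridging L3MBTL1 (50 nM) and biotinylated K9-monomethylated H3(1-15) peptide (75 nM), after 30 min compound exposure at room temperature.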
An asterisk follows results filed as active; ? = inconclusive; nt = no result shown; ! = a repeat was not active; [ ] = another dose, or the depositor's remark. Rows were chosen to be rich in hits. Some 11% of all compounds tested hit in one or more screens of this group. The call rests on the fitted dose curve; in most records, active means well fitted inhibition curve with a large enough effect; inconclusive means small, poorly fitted or top-dose-only effect; inactive means no such curve, though single readings can be large or run the other way. Potency means the concentration at half of the fitted maximal effect.

SMILES	G9a block	HP1b binding inh	BAZ2B inh	JMJD2A Tudor	L3MBTL1 inh
O=c1cc(-c2cccc(F)c2)[nH]c2cc(F)ccc12	10%	nt	nt	nt	nt
COc1cc(C)ccc1OCCSc1nc2ccc(NC(=O)c3cccs3)cc2s1	2%[59 µM]	23%	-2%	-21%	nt
CSc1ccccc1C(=O)Nc1ncn[nH]1	1.6µM*	44%	?	79µM*	-23%
Cc1ccc(NC(=O)C2CCCN(c3nnc(C)c4c(C)n(-c5ccccc5)nc34)C2)c(Cl)c1 (stereo not given)	-9%[59 µM]	89%	?	?	nt
Cc1noc(Cn2c(=O)c3cc4c(cc3n(CC(=O)Nc3cccc(Cl)c3)c2=O)OCO4)n1	-33%[59 µM]	16%	-3%	-11%	nt
N#Cc1nc(-c2ccc([N+](=O)[O-])cc2)oc1N1CCCCC1	-10%[2.33 µM]	83%	6%	-8%	nt
Cc1ccc(N=C2NC(=O)CS2)c(C)c1	-1%[59 µM]	25%	-2%	5%	-7%
CC1CCN(C(=O)COC(=O)CSc2ccc(C(N)=O)cc2[N+](=O)[O-])CC1	5%[2.33 µM]	30%	4%	-18%	12%
COc1cccc(C(=O)NCc2cn3cccc(C)c3n2)c1	?	41%	-1%	-7%	nt
CCOc1ccc(CC(=O)NNC(=S)Nc2ccccc2)cc1Br	25µM*	48%	1%	22%[11.4 µM]	nt
Nc1ncnc2nc(SCC(=O)Nc3cccc(C(F)(F)F)c3)[nH]c12	35µM*	29%	-15%	-14%	nt
Cn1nnc(NC(=S)NC(=O)Cc2ccccc2)n1	2.8µM*	79µM*	35µM*	22µM*	9%
CCN(CC)CCOC(=O)c1ccc(N/C=C(/C#N)c2nc(-c3ccc4c(c3)OCO4)cs2)cc1	?	32µM*	?	40µM*	nt
CCCOc1ccc(-c2nonc2NC(=O)c2ccco2)cc1OCCC	-1%[59 µM]	54%	-4%	-1%	nt
CCCCN(C)C(=O)c1ccc2c(c1)N(Cc1cccc(F)c1)C(=O)c1ccccc1S2	-8%[59 µM]	5%	-2%	-23%	nt
CCOC(=O)C1CCN(c2c(N3CCN(Cc4ccccc4)CC3)c(=O)c2=O)CC1	9%	54%	-2%	-9%	nt
COc1cccc(-c2ccc(C#N)c(=O)[nH]2)c1	9%	37%	0%	3%	36%
Cc1ccc(-n2c(COc3ccccc3)n[nH]c2=S)cc1	7.9µM*	16%	-20%	-35%	13%
CCN(CC)C(=O)Cn1ncc2c([nH]c3ccc(C)cc32)c1=O	1%[59 µM]	14%	12%[57.1 µM]	-12%	nt
Cc1ccc(NC(=O)C2CCCN(c3ncnc4c3nc3n4CCCCC3)C2)c(Br)c1 (stereo not given)	0%[59 µM]	34%	1%	4%	nt
Oc1ccccc1/C=N/Nc1cc(N2CCCC2)nc(N2CCCC2)n1	?	?	25µM*	28µM*	?
CCOC(=O)CNC(=O)CSc1nc2sc(C)c(C)c2c(=O)n1C	45µM*	6%	-26%	-25%	-5%
CCc1ccc(Nc2nnc(SCC(=O)Nc3cccc(S(=O)(=O)NC4=NCCCCC4)c3)s2)cc1	6.3µM*	9%	-30%	-32%	-10%
CCOC(=O)C1=C(O)C(=O)NC(c2ccccc2)=C(OCC)C1	45µM*	17%	-37%	-20%	-7%
O=[N+]([O-])c1ccc(/C=C/C2=NN(c3ccccc3)C(c3ccco3)C2)cc1 (stereo not given)	22µM*	-20%[57 µM]	50µM*	?	-13%
SMILES	G9a block	HP1b binding inh	BAZ2B inh	JMJD2A Tudor	L3MBTL1 inh
O=C(CN1CCOCC1)Nc1ccc(F)cc1	18%	69%	-16%	6%	nt
CCOC(=O)c1csc(N)c1-c1ccc([N+](=O)[O-])cc1	11µM*	-28%	?	?	nt
CCOC(=O)C1CCN(Cc2ccccc2C)CC1	?	17%	56µM*	-5%	nt
CC(C)NC[C@@H](O)c1ccc(O)c(O)c1	18µM*!	?	?	45µM*	?
COc1cccc(NC(=O)CN(C)C(=O)C(Sc2ccccc2)c2ccccc2)c1 (stereo not given)	-25%	32%	7%	-23%	-15%
Cc1nc2ccc(-c3nc4ccc(N)cc4[nH]3)cc2[nH]1	?	16%	-25%	-30%	1%
CC(=O)Nc1ccc(SCC(=O)c2cc(C)n(-c3ccccc3)c2C)cc1	?	4%	45µM*	-23%	-12%
CCOC(=O)C1=C(C)NC(C)=C(C(=O)OC)[C@@H]1c1cccc([N+](=O)[O-])c1	1%[21.5 µM]	nt	nt	nt	nt
CC(=O)Nc1cccc(C(=O)Nc2cccc3ncccc23)c1	45µM*	29%	1%	-6%	nt
CSCc1c(C(=O)Nc2ccc3c(c2)OCO3)oc2ccccc12	35µM*	-13%	?	?	nt
Oc1cccc(/C=N/n2c(C3CCCCC3)n[nH]c2=S)c1	2µM*	-20%	-24%	32µM*	nt
CCCCN(C)CC(O)Cn1cc(/C=C/C(=O)c2ccc(OC)c(OC)c2)c2ccccc21 (stereo not given)	-29%[59 µM]	19%	?	?	nt
COC(=O)NCC(c1ccc2c(c1)OCO2)N1CCN(c2ccc(OC)cc2)CC1 (stereo not given)	-20%	40%	?	18%	nt
CCCNC(=O)COCc1cc(-c2ccc(F)cc2)on1	-22%[59 µM]	40%	4%	5%	nt
COc1cc(CN2CCN(Cc3cccc(OC)c3OC)CC2)cc(OC)c1	45µM*	35µM*	18µM*	4µM*	nt
Cc1ccc(N(CC(=O)NC2CCCCC2)C(=O)Cn2nnc(-c3ccc(C)o3)n2)cc1	-34%	6%	-17%	-33%	-13%
Cc1ccc(/C=N/Nc2ccc(C(=O)O)cc2)s1	14µM*	-8%	?	-32%	?
O=C1CN(C(=O)N[C@@H](Cc2ccccc2)C(=O)N[C@@H](C(=O)O)c2ccccc2)c2ccccc2N1	-9%[59 µM]	18%	-5%	32µM*	nt
O=C(Nc1ccc2nc3n(c(=O)c2c1)CCCCC3)C(=O)N1CCN(c2ccc(F)cc2)CC1	0%	?	-20%	20µM*	nt
CC1(C)CC(=O)N(CC(=O)NCc2ccccc2)c2ccccc2S1(=O)=O	18%[59 µM]	35%	-6%	-6%	8%
COc1ccc(-n2c(=O)c3c(c4cc(OC)ccc4n3C)n(Cc3c(F)cccc3Cl)c2=O)cc1	?	39%	-10%	-11%	nt

High-throughput results as filed in PubChem.
